High-throughput results deposited in PubChem by National Center for Advancing Translational Sciences (NCATS).
This is a sample that favours compounds with a hit; in the whole collection about 6.3% have one here.
HepG2 viability: qHTS for Inhibitors of TGF-b: Cytotox Counterscreen; AID 588856, 2011; HepG2 CAGA-GFP viability, ATP luminescence, 18 h; 0.76% of 410,000 active; Potency, µM (top dose mostly 46.1 µM), most hits filed as cytotoxic
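CellTiter-Glo luminescence gave cytotoxicity after 18 hours at 37 degrees C. The cells were HepG2 CAGA-GFP in 1% FBS DMEM, stimulated with 500 pg/mL TGF-beta after compound addition. %Activity was normalised to no-cell wells (complete cell-killing) and DMSO (no toxicity), and curves were fitted and classified.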
RORgamma inh: qHTS for inhibitors of ROR gamma transcriptional activity | Drosophila S2 Gal4-RORgamma UAS-luciferase reporter, 20 h | Potency, µM (highest dose often 53.6 µM), hits mostly inhibitors | 5.4% of 310,000 active | AID 2551, 2010; further: nearly all actives have a fitted effect of over 60% in size
Target sequence (P51450 whole entry, looked up, the tested form may be a part): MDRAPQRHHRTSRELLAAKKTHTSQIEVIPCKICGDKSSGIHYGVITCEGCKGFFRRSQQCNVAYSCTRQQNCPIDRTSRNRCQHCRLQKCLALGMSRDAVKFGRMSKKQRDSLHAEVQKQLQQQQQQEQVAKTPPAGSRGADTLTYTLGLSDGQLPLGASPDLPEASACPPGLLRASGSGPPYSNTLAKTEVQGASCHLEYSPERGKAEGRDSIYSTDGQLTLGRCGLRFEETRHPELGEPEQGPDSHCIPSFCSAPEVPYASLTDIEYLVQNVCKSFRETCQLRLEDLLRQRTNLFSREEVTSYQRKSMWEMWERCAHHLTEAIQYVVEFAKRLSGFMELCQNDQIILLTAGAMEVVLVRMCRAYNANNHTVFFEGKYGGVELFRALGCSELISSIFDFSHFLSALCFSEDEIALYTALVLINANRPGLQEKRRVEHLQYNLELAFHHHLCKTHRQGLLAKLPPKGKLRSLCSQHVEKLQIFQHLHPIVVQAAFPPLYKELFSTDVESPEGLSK
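ROR gamma transcriptional activity was tracked as Gal4-UAS luciferase output in stably transfected Drosophila Schneider cells, with compound added 1 hr before 700 uM copper sulfate induction and a 20 hr ambient-temperature incubation.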
TGFb inhibitor: qHTS for Inhibitors of TGF-b; Potency, µM (doses to about 46.1 µM), hits mostly inhibitors; HepG2 CAGA-GFP TGF-b/SMAD3 reporter, GFP fluorescence, 18 h; TGF-beta stimulated, 500 pg/mL final; 1.2% of 410,000 active; further: nearly all actives have a fitted effect of over 65% in size
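HEPG2 CAGA-GFP reporter cells (1000/well, DMEM with 1% FBS) received compounds, then recombinant TGF-beta at 500 pg/mL final for 18 hours at 37 degrees C. Per-cell GFP summed per well was normalised to unstimulated and stimulated DMSO controls before curve fitting.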
S2 tox: Viability Counterscreen for Primary qHTS for Inhibitors of ATXN expression. S2 cells (HEK-293 line with an ATXN2-luciferase reporter) viability, CellTiter-Fluor protease fluorescence, 24 h. Potency, µM (series often up to 56.7 µM), hits mostly cytotoxic. 0.49% of 400,000 active; further: nearly all actives have a fitted effect of over 40% in size
ATXN2 expr inh: Primary qHTS for Inhibitors of ATXN expression; HEK-293 ATXN2-luciferase reporter, luminescence, 24 h; Potency, µM (highest dose often 57 µM), usual class: inhibitors; 0.72% of 360,000 active; AID 1745845, 2022; further: nearly all actives have a fitted effect of over 55% in size
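qHTS (up to 57 uM final) was run with 24 h compound exposure of reporter cells at 37 °C. Each well was multiplexed: SteadyGlo luminescence measured ATXN2-luciferase expression after a fluorogenic Gly-Phe-AFC viability readout (25 uM final).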
VP16 counter: VP16 counterscreen qHTS for inhibitors of ROR gamma transcriptional activity | AID 2546, 2010 | 3.5% of 310,000 active | Potency, µM (series often up to 53.6 µM), most hits filed as inhibitors | Drosophila S2 Gal4-VP16 UAS-luciferase, luminescence, 20 h;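 further: Gal4-VP16 expression switched on by copper sulfate through the metallothionein promoter; nearly all actives have a fitted effect of over 50% in size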
Hits are given with their value; [ ] = another dose, or the depositor's remark. The call rests on the fitted dose curve; in most records, active means well fitted curve in the direction sought with a large enough effect; inconclusive means small, poorly fitted or top-dose-only effect, or another doubt; inactive means no such curve, though single readings can be large; an effect the other way counts as inactive or inconclusive.

COc1ccc(NC(=O)C2(C)CCN2Cc2csc3ccccc23)cc1OC (centres undefined) was read as HepG2 viability inactive, TGFb inhibitor inactive, S2 tox inconclusive and ATXN2 expr inh inconclusive.
Cc1ccc(C)c(NC(=S)NC(NC(=O)Cc2cccc3ccccc23)C(Cl)(Cl)Cl)c1 (centres undefined) was read as HepG2 viability 2.82µM, RORgamma inh inconclusive, TGFb inhibitor 3.55µM, S2 tox 15.8µM, ATXN2 expr inh 17.8µM and VP16 counter inconclusive.
For COc1cc(CNC(=O)CCCCC=CC(C)C)ccc1O the results were ATXN2 expr inh inactive.
O=C(Nc1nc2ccccc2[nH]1)c1cc(F)cc(F)c1 was read as HepG2 viability inactive, RORgamma inh inactive, TGFb inhibitor inactive, S2 tox inactive, ATXN2 expr inh inactive and VP16 counter inconclusive.
For CCc1nnc(NC(=O)CSc2nnc(-c3ccccc3O)n2-c2ccc(C)cc2C)s1 the results were HepG2 viability inactive, RORgamma inh 1.6µM, TGFb inhibitor inconclusive, S2 tox inactive, ATXN2 expr inh inactive and VP16 counter inconclusive.
`S=c1[nH]nc(COc2ccc(Cl)cc2)n1-c1ccccc1` gave HepG2 viability inactive, RORgamma inh 4µM, TGFb inhibitor inactive, S2 tox inconclusive, ATXN2 expr inh inactive and VP16 counter 3.2µM.
N#CCC(=O)Nc1ncc(Cc2ccccc2Cl)s1 was read as HepG2 viability inactive, RORgamma inh 12.6µM, TGFb inhibitor inactive, S2 tox inactive and VP16 counter inconclusive.
For O=C(Nc1nnc(-c2ccc(Cl)cc2)o1)C1CCCCC1 the results were HepG2 viability inactive, RORgamma inh inactive, TGFb inhibitor inactive, S2 tox inactive, ATXN2 expr inh inactive and VP16 counter inactive.
For O=C(C1CCC1)N1CCN(c2ccc(C(F)(F)F)cc2[N+](=O)[O-])CC1 the results were HepG2 viability inactive, RORgamma inh 7.08µM, TGFb inhibitor inactive, S2 tox inactive, ATXN2 expr inh inactive and VP16 counter 3.98µM.
For C=CCN1CN(Cc2ccco2)CNC1=S the results were HepG2 viability inactive, RORgamma inh 12.6µM, TGFb inhibitor inactive, S2 tox inactive, ATXN2 expr inh inconclusive and VP16 counter inconclusive.
Screening Cc1onc(-c2c(F)cccc2Cl)c1C(=O)Nc1nnc(C2CC2)s1 returned HepG2 viability inactive, RORgamma inh inactive, TGFb inhibitor inactive, S2 tox inactive, ATXN2 expr inh inactive and VP16 counter inactive.
Screening CC1=NN(C(=O)c2ccoc2C)C(O)(C(F)(F)F)C1 (centres undefined) returned HepG2 viability inactive, RORgamma inh 3.5µM, TGFb inhibitor inactive, S2 tox inactive, ATXN2 expr inh inactive and VP16 counter 10µM.
`CCC1C(=O)NCCN1Cc1ccc2c(c1)CN(Cc1cc(OC)c3c(c1)OCO3)CCO2` (centres undefined) gave S2 tox inactive.
CC(C)(C)NC(=O)NC(=O)C[n+]1ccc(Cc2ccc([N+](=O)[O-])cc2)cc1 was read as HepG2 viability 3.2µM, RORgamma inh inactive, TGFb inhibitor inactive, S2 tox inactive, ATXN2 expr inh inactive and VP16 counter inactive.
`CCOc1ccc(S(=O)(=O)NCCc2csc(-c3ccc(Cl)cc3)n2)cc1` gave HepG2 viability inactive, TGFb inhibitor 11.2µM, S2 tox inconclusive and ATXN2 expr inh inconclusive.
Oc1ccc(C2=Cc3ccc(O)cc3OC2)cc1 was read as ATXN2 expr inh inactive.
O=C(CNC(=O)c1ccccc1Br)N/N=C/c1cccnc1 was read as HepG2 viability inactive, RORgamma inh inactive, TGFb inhibitor inactive, S2 tox inactive, ATXN2 expr inh inactive and VP16 counter inactive.
Screening Clc1ccc(/C=C/c2nc3ccccc3[nH]2)cc1 returned HepG2 viability 11µM, RORgamma inh 4.5µM, TGFb inhibitor inactive, S2 tox inconclusive, ATXN2 expr inh inconclusive and VP16 counter 7.1µM.
Screening C=Cc1ccccc1 returned RORgamma inh inactive, S2 tox inactive and VP16 counter inactive.
`CCOc1ccc(C(=O)/C=C/c2ccc(SC)cc2)cc1` gave HepG2 viability inactive, RORgamma inh inconclusive, TGFb inhibitor inactive, S2 tox inactive, ATXN2 expr inh inactive and VP16 counter inactive.
`C=C1C[C@@]2(O)O[C@@]3(C[C@H]2C(C)C)[C@H](C)CC[C@H]13` gave ATXN2 expr inh inactive.
Screening COc1ccc(CCC(C)NCCc2ccc(Cl)cc2Cl)cc1 (centres undefined) returned HepG2 viability 16µM, RORgamma inh inactive, TGFb inhibitor inconclusive and VP16 counter inactive.
C=CC(=O)Nc1cccc(CN2C(=O)N(c3cc(OC)cc(OC)c3)Cc3cnc(NCCCCN(CC)CC)nc32)c1 was read as HepG2 viability inactive, TGFb inhibitor inactive, S2 tox 20µM and ATXN2 expr inh inactive.
For Cc1ccc(C(=O)Nc2ccc(S(=O)(=O)N3CCOCC3)cc2)cc1C the results were HepG2 viability inactive, RORgamma inh inactive, TGFb inhibitor inactive, S2 tox inactive, ATXN2 expr inh inactive and VP16 counter inactive.
For COc1cc(NC(=O)CN2C(=O)C(c3ccc(C)cc3)=NC23CCCCCC3)cc(OC)c1 the results were HepG2 viability inactive.
Screening O=C(Cn1c(=O)n(Cc2ccco2)c(=O)c2ccccc21)Nc1cccc(Cl)c1 returned HepG2 viability inactive, RORgamma inh inactive, TGFb inhibitor 10µM, S2 tox inconclusive, ATXN2 expr inh inconclusive and VP16 counter inactive.
Screening OC[C@@H]1[C@@H](c2ccccc2)C(c2cccc(Cl)c2)=NN1c1ccccc1 returned HepG2 viability inactive, RORgamma inh inactive, TGFb inhibitor inconclusive, ATXN2 expr inh inactive and VP16 counter inactive.
Screening CCC(=O)N1CCN(c2cc(N3CCN(C)CC3)c(F)cc2[N+](=O)[O-])CC1 returned HepG2 viability inactive, RORgamma inh inactive, TGFb inhibitor inactive, S2 tox inactive, ATXN2 expr inh inactive and VP16 counter inactive.
`CCC(=O)N1CCCC(C)(C(=O)Nc2ccc(OC(F)F)cc2)C1` (centres undefined) gave HepG2 viability inactive, TGFb inhibitor inactive, S2 tox inactive and ATXN2 expr inh inactive.
Screening CC(C)(C)OC(=O)CNC(=O)c1[nH]cnc1C(=O)NCCCCCNC(=O)OC(C)(C)C returned HepG2 viability inactive, RORgamma inh inconclusive, TGFb inhibitor inactive, S2 tox inconclusive, ATXN2 expr inh inconclusive and VP16 counter inactive.
COc1ccc(C(=O)N/N=C/c2ccc3cccc(O)c3n2)cc1 was read as HepG2 viability inactive, RORgamma inh 1.41µM, TGFb inhibitor inactive, S2 tox inconclusive, ATXN2 expr inh inactive and VP16 counter 3.98µM.
CC1(C(=O)NCc2ccccc2Br)CCN1C(=O)Cc1ccc(-c2ccccc2)cc1 (centres undefined) was read as HepG2 viability inactive, TGFb inhibitor inconclusive, S2 tox inactive and ATXN2 expr inh inconclusive.
